Compound activity (PubChem BioAssay)
Shown are actives, neighbours in structure and some others; about 0.52% of the full set was active somewhere.
Sa growth inh – inhibitors of Staphylococcus aureus growth at 42 °C. S. aureus RN4220 growth, OD600, 20 h; stronger effect = lower value. relative growth, % (no concentration beside the values). 170,000 tested, 0.53% active;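 active = relative growth at most 50% at the other temperature and 20+ points below 30 °C, or under 10% at both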
S aureus helic – blocks Staphylococcus aureus DNA helicase | inhibition, % (no concentration beside the values) | AID 485395 | 120,000 tested, 0.05% active | purified S. aureus helicase, fluorescence unwinding assay; in the data active = inhibition above about 25%, passing the limit was not always enough;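 note: 0% = mean of negative control wells and 100% = mean of positive control wells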
An asterisk follows results filed as active; x = not tested or not shown; ! = not active in a repeat.

SMILES | Sa growth inh | S aureus helic
CCN1CCN(Cc2cc(Cl)c3cccnc3c2O)CC1 | 74 | 27
CC(=O)N1CCN(c2ccc(OC[C@H]3CO[C@](Cn4ccnc4)(c4ccc(Cl)cc4Cl)O3)cc2)CC1 | 1.2*! | x
O=S(=O)(c1ccc2ccccc2c1)N1CCN(Cn2[nH]c(-c3cccs3)nc2=S)CC1 | 42 | 21
O=C(Nc1nnc(C2=COCCO2)o1)c1cccc2ccccc12 | 92 | 7
CCOC(=O)c1ccc(NC(=O)c2nc(S(=O)(=O)Cc3ccccc3)ncc2Cl)cc1 | 100 | x
Brc1ccc(-c2cc(-c3ccccc3)no2)cc1 | 96 | 7
O=C1C(=Cc2cccnc2)C(=O)c2ccccc21 | 64 | -5
CCCC(=O)Oc1c[nH]c2ccccc12 | 3.9* | x
N#Cc1c(Nc2ccc(Cl)cc2)n[nH]c1N | 101 | -12
O=C(Nc1ccc2nc(N3CCOCC3)sc2c1)c1cncn1-c1ccccc1 | 90 | 4
Cc1ccc2c(Cn3nnc4ccccc4c3=O)cc(=O)oc2c1 | 108 | -6
Cc1nnc(CSc2ccc(Cl)c(C(F)(F)F)c2)o1 | 103 | -5
CC(=O)NC1C(OC(C)C)OC(CO)C(O)C1O (centres undefined) | 80 | -21
Cc1sc2nc(SCC(=O)NC3CCCCC3)[nH]c(=O)c2c1C | 81 | 4
NC(=O)/C=C/C(=O)Nc1ccccc1Cl | 21 | x
COCc1nnc(NC(=O)c2ccc(S(=O)(=O)N(C)C3CCCCC3)cc2)o1 | 8.5* | -3
COC(=O)c1c(COc2ccccc2)n[nH]c1C | 113 | x
Cc1cc2c(N=NC(=O)Nc3ccccc3)c(O)[nH]c2cc1Br | 99 | -7
O=C1CC(c2nc3ccccc3[nH]2)CN1c1cccc2ccccc12 (centres undefined) | 89 | 10
COc1ccc(-c2cc(C(=O)NCCc3ccccc3)nc3n[nH]c(-c4ccccc4)c23)cc1OC | 116 | 1
CC12CCC(C/C1=N\Nc1nc(O)c(C3=c4ccccc4=NC3=O)s1)C2(C)C (centres undefined) | 119 | 17
Cc1cc(C)cc(N2C(=S)N(c3ccccc3)C3CS(=O)(=O)CC32)c1 (centres undefined) | 95 | 5
COC(NC(=O)Nc1nc2ccccc2s1)(C(F)(F)F)C(F)(F)F | 5.5* | 3
CO[C@H]1/C=C/O[C@@]2(C)Oc3c(C)c(O)c4c(O)c(c5c(nc6cc(C)ccn65)c4c3C2=O)NC(=O)/C(C)=C\C=C\[C@H](C)[C@H](O)[C@@H](C)C(O)[C@@H](C)[C@H](OC(C)=O)[C@@H]1C (some centres undefined) | -0.8* | x
CCC(=O)Nc1nnc(-c2ccc3c(c2)CCCC3)o1 | -0.4* | -4
SMILES | Sa growth inh | S aureus helic
Cn1cnc2cc(NCc3ccccc3Cl)ccc21 | 97 | 7
Cc1ccc(N=C2NC(=O)/C(=C\c3cn(C)c4ccccc34)S2)c(C)c1 | 95 | -2
O=c1[nH]c(=O)n([C@H]2C[C@H](O)[C@@H](CO)O2)cc1F | -0.6* | x
CN(C)c1ccc(/C=C2\CCC(C3CCCC3)C2=O)cc1 (centres undefined) | 95 | 3
O=C(Nc1cccc(Cl)c1)C12CC3CC(CC(C3)C1)C2 | 94 | x
O=C(O)CCCC(=O)N1CCCN(c2ccc(C(F)(F)F)cn2)CC1 | 103 | x
Clc1ccc(OCCN2CCN(c3nc4ccccc4c4nc(-c5ccncc5)nn34)CC2)cc1 | 86 | -19
O=C(c1ccco1)N1CCN(C(=O)c2sc3ccccc3c2Cl)CC1 | 91 | x
O=S(=O)(CCS(=O)(=O)c1ccc(Cl)cc1)c1ccccc1 | 99 | -35
Cc1occc1-c1nnc(SCCCC(=O)N2CCOCC2)n1-c1ccccc1 | 97 | -2
CNc1ccc2cccc(O)c2n1 | 0.4* | 13
O=C(Cn1c(=O)oc2ccccc21)NC12CC3CC(CC(C3)C1)C2 | 102 | 5
CC(O)CN=c1cc(-c2ccccc2)oc2ccc(Cl)cc12 (centres undefined) | 68 | 39
CCOC(=O)c1cn(C2CC2)c2c(F)c(F)c(F)cc2c1=O | 117 | -3
Nn1c(Cc2ccccc2F)nnc1SCc1cc(=O)oc2cc(O)c(O)cc12 | 139 | 55*
O=c1[nH]c2nonc2nc1Nc1ccccc1F | 29 | 2
O=c1c2c(nc3c(-c4ccccc4)c[nH]n13)CCC2 | 0.1* | 18
CN1CCN(c2c(F)cc3c(=O)c(C(=O)O)cn(CCF)c3c2F)CC1 | 23 | x
CCN=PN1CCN(P(=NCC)(N(CC)CC)N(CC)CC)CC1 (centres undefined) | 83 | 2
N=C1/C(=C/c2ccc(SC3CCCCC3)o2)C(=O)N=C2SC=CN12 | 8.4* | -15
CCN(CC)/N=N/c1[nH]nc2nc(C)cc(C)c12 | 7.2* | 10
CC(=O)[C@]1(O)Cc2c(O)c3c(c(O)c2[C@@H](O[C@H]2C[C@H](N)[C@H](O)[C@H](C)O2)C1)C(=O)c1ccccc1C3=O | 0.4* | x
NNc1nc(NN)nc(Nc2cccc(C(F)(F)F)c2)n1 | 77 | 9
CC(=O)NC[C@H]1CN(c2ccc(N3CCOCC3)c(F)c2)C(=O)O1 | -0.8* | x
CN(C)c1ccc(/C=C(/NC(=O)c2ccccc2)C(N)=O)cc1 | 88 | 1
SMILES | Sa growth inh | S aureus helic
O=C(Nc1ccc([N+](=O)[O-])cc1Cl)c1cc(Cl)ccc1O | -0.6* | x
O=C(Cc1coc2ccc3ccccc3c12)Oc1ccc(-c2nnco2)cc1 | 96 | 15
CC(=O)Oc1ccccc1C(=O)Nc1ccc(OC(F)F)cc1 | 4.2* | -19
Cc1c(C(=O)Oc2cccc3cccnc23)oc2ccccc12 | 97 | 3
Cc1cc(Br)ccc1NC(=O)c1ccccn1 | 106 | 6
O=C1CCCN1c1ccc(S(=O)(=O)Nc2ccc(I)cn2)cc1 | 95 | 6
Cc1occc1C(=O)Nc1cc(C(C)(C)C)on1 | 115 | -1
O=C(CC1=NS(=O)(=O)c2ccccc2N1)NCc1ccc(F)cc1 | 82 | -25
CC(C)(O)C1Cc2cc(/C=C/C(=O)O)c(O)cc2O1 (centres undefined) | 65 | 6
CCN1CCN(c2ccc(Nc3ccnc4cc5ccccc5cc34)cc2)CC1 | 98 | 48*
CC1CCN(C(=O)/C=C/c2c(Cl)nc3sccn23)CC1 | 93 | 2
CC(SCC(=O)N1c2ccccc2CC1C)C(=O)O (centres undefined) | 84 | -1
CC1c2ccsc2CCN1C(=S)NC(=O)c1cccs1 (centres undefined) | -0.4* | x
COc1ccc(C(c2c(C)[nH]c3ccccc23)N2CCCC2)cc1 (centres undefined) | x | 21
O=C(NCc1cccnc1)/C(=C\c1cccc(Oc2ccccc2)c1)S(=O)(=O)c1ccccc1 | -1.3* | 17
N=c1oc2ccc(Cl)cc2cc1C(N)=O | 84 | 6
CCc1ccc2oc(-c3ccccc3)cc(=NCc3cccnc3)c2c1 | 96 | 48*
O=C(CN1C(=O)c2ccccc2C1=O)Nc1nnc(-c2ccc3c(c2)OCCO3)o1 | 93 | 2
CCC(=O)O[C@H]1[C@H](O[C@@H]2[C@@H](C)[C@H](O[C@H]3C[C@@](C)(OC)[C@@H](O)[C@H](C)O3)[C@@H](C)C(=O)O[C@H](CC)[C@@](C)(O)[C@H](O)[C@@H](C)C(=O)[C@H](C)C[C@@]2(C)O)O[C@H](C)C[C@@H]1N(C)C | -0.9* | x
c1ccc(CNc2nnnn2-c2ccccc2)cc1 | 106 | 3
CN(Cc1ccccc1)S(=O)(=O)c1ccc(C(=O)Nc2nnc(-c3ccco3)o2)cc1 | 83 | 4
Cc1cc2nc(C(F)(F)F)cc(=O)n2[nH]1 | 123 | x
CN(c1ccccc1)S(=O)(=O)c1ccc(NC(=O)c2nc(S(C)(=O)=O)ncc2Cl)cc1 | -1.2* | x
